Holding throughout (experiment): DAPPL (digital affinity profiling via proximity ligation, sequencing); 10 mM Tris-HCl pH 7.5, 50 mM NaCl, 1 mM DTT, 4% glycerol, room temperature, 30 min; GST-TFs on glutathione beads, 16-mer random dsDNA library, 0.1% formaldehyde crosslink after washing; high values mean tight binding
What all share (details): protein: recombinant; tags: N-terminal GST; dsDNA, one strand shown

The target of one test is T1, GABPA (Homo sapiens, UniProt Q06546 1-454).
T1 sequence: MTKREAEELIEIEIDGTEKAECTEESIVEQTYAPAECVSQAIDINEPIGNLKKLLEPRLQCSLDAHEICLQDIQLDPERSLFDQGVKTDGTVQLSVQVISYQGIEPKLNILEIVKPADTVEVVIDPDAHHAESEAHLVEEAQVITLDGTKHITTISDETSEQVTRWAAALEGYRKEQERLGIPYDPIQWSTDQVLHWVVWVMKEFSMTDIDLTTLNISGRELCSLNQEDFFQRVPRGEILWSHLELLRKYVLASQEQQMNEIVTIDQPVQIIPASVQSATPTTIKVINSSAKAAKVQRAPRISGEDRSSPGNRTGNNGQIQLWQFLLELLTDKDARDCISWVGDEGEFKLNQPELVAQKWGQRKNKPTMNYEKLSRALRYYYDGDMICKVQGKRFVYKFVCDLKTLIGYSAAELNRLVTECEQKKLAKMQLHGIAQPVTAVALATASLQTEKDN
In outline: (§1)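 Each value of binding signal is a hexamer's read frequency for a factor divided by the same hexamer's frequency in the tag-only sample. Barcoded, bead-captured GST fusions of human transcription factors made in yeast were pooled with that sample and incubated with 200 nmole of a random double-stranded 16-mer DNA library in Tris/NaCl/DTT/glycerol buffer at room temperature for 30 min. Washing, 0.1% formaldehyde crosslinking, proximity ligation, PCR and Illumina NextSeq500 sequencing followed.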

Another test concerns the target T2, ERG (Homo sapiens, UniProt P11308 1-479).
T2 sequence: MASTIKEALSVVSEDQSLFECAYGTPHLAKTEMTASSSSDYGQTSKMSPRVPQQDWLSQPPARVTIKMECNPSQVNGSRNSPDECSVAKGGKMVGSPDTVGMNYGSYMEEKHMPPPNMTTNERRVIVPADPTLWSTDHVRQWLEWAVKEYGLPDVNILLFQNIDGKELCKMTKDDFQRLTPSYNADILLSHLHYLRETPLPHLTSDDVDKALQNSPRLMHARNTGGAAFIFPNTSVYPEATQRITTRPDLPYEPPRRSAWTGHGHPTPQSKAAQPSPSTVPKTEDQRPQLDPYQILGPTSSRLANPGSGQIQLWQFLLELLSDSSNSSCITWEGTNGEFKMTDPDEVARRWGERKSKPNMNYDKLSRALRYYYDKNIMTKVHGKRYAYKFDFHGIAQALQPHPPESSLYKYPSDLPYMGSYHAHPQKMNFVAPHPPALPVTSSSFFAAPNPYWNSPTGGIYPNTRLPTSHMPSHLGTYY
In outline: as §1

The next test has as its target ELF1 (Homo sapiens, UniProt P32519 1-619). In outline: as §1
In the next test the target is T3, EHF (Homo sapiens, UniProt Q9NZC4 1-300).
T3 sequence: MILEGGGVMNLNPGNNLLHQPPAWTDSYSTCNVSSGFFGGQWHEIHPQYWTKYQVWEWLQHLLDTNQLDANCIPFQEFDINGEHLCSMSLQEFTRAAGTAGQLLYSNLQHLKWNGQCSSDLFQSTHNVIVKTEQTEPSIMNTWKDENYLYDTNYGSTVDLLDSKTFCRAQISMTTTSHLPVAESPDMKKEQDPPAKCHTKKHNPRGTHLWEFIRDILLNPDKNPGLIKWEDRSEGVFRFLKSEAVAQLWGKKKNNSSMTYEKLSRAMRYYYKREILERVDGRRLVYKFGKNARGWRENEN
The procedure, abridged: as §1

The target of the next test is SPI1 (Homo sapiens, UniProt P17947 1-270). In outline: as §1
Another test addresses SPIB (Homo sapiens, UniProt Q01892 1-262). In outline:
as §1

The target of a further test is T4, SPIC (Homo sapiens, UniProt Q8N5J4 1-248).
T4 sequence: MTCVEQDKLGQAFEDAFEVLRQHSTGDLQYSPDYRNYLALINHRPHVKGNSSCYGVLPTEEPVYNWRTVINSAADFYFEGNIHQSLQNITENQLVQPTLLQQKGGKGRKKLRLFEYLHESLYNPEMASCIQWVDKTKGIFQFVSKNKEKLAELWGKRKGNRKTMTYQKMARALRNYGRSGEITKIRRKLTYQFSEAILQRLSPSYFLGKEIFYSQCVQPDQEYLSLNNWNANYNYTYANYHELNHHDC
In outline: as §1

A further test concerns the target ELF4 (Homo sapiens, UniProt Q99607 1-663). In outline:
as §1

Another test addresses T5, ELK4 (Homo sapiens, UniProt P28324-2 1-405).
T5 sequence: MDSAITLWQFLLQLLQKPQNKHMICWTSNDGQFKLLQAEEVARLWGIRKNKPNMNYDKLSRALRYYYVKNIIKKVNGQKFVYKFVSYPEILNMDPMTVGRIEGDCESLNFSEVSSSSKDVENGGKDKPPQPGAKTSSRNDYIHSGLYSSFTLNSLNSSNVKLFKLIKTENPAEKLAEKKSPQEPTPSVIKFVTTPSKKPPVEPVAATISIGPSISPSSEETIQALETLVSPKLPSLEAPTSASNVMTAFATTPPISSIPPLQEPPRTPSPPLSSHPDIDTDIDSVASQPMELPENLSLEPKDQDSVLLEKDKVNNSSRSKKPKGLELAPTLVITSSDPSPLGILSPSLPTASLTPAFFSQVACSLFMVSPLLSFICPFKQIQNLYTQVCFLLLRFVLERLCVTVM
In outline: as §1

In the next test the target is T6, ELF3 (Homo sapiens, UniProt P78545 1-371).
T6 sequence: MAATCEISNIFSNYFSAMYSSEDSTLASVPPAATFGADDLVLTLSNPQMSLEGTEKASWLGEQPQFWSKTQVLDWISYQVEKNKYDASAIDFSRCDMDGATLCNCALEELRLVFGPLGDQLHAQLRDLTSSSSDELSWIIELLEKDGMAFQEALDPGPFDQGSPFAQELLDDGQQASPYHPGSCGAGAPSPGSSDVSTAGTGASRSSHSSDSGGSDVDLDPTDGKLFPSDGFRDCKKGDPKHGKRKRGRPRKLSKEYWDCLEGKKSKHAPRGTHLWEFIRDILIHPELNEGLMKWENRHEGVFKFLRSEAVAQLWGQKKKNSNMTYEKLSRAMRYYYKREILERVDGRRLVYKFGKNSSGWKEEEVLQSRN
In outline: as §1

The next test addresses T7, ERF (Homo sapiens, UniProt P50548 1-548).
T7 sequence: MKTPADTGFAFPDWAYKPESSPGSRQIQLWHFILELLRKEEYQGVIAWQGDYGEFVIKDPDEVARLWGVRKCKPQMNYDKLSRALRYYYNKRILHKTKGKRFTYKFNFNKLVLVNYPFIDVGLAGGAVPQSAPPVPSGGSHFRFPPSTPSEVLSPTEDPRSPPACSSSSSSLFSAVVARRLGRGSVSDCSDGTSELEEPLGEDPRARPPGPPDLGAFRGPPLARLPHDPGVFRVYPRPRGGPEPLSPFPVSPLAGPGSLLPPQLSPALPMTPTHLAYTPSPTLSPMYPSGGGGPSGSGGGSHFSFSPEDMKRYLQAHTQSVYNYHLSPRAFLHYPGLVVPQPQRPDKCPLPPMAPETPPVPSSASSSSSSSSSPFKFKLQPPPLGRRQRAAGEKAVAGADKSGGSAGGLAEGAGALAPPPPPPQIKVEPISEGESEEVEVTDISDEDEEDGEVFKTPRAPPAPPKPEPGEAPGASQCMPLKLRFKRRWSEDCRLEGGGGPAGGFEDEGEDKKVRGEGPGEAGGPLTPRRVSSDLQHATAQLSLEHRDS
The procedure, abridged:
as §1

In the next test the target is T8, ETV3L (Homo sapiens, UniProt Q6ZN32 1-361).
T8 sequence: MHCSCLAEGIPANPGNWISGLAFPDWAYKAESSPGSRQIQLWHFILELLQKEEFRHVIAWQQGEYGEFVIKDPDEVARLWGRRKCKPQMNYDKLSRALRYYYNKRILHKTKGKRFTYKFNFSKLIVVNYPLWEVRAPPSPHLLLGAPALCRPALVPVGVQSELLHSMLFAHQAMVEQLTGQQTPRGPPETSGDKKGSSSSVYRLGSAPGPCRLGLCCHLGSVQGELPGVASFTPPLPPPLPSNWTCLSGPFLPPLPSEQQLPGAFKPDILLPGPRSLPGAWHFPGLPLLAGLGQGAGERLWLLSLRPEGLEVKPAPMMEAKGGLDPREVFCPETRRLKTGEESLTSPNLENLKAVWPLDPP
The procedure, abridged: as §1

The target of another test is T9, SPDEF (Homo sapiens, UniProt O95238 1-335).
T9 sequence: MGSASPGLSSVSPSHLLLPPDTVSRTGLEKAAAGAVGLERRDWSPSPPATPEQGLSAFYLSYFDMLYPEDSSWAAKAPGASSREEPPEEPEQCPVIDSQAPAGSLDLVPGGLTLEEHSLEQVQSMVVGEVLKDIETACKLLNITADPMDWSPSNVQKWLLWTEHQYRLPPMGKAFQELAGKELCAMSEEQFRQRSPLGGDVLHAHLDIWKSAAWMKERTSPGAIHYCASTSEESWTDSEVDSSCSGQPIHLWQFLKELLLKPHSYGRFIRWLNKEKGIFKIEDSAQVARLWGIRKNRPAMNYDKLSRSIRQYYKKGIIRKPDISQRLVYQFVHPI
In outline:
as §1

The target in a further test is T10, ETV7 (Homo sapiens, UniProt Q9Y603 1-341).
T10 sequence: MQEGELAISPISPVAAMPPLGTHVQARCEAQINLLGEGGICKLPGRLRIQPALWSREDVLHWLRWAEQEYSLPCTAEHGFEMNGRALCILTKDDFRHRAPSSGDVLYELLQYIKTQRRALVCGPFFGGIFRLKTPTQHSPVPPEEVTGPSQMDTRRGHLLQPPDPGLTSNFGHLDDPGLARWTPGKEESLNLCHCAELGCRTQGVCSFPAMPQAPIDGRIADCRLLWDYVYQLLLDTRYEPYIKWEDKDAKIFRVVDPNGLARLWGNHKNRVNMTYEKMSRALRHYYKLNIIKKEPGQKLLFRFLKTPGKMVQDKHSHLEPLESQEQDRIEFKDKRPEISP
The procedure, abridged:
as §1

Sequence of ELF1 (P32519 whole entry): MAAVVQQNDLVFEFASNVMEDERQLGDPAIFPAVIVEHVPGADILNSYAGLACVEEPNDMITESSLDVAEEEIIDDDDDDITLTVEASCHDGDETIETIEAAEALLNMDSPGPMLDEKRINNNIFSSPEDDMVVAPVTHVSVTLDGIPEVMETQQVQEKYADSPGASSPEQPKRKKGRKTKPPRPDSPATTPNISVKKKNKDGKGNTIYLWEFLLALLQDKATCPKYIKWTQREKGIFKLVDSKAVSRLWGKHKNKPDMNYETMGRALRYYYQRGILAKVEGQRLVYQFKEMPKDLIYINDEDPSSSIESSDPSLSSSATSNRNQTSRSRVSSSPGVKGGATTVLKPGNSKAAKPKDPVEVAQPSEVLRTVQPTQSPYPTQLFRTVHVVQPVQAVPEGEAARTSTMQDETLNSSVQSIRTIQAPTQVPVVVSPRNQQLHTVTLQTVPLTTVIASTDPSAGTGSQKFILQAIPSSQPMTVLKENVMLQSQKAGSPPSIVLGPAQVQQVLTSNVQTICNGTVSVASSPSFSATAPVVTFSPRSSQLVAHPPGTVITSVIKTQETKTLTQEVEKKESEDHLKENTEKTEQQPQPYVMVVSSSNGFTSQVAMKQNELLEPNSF
Sequence of ELF4 (Q99607 whole entry): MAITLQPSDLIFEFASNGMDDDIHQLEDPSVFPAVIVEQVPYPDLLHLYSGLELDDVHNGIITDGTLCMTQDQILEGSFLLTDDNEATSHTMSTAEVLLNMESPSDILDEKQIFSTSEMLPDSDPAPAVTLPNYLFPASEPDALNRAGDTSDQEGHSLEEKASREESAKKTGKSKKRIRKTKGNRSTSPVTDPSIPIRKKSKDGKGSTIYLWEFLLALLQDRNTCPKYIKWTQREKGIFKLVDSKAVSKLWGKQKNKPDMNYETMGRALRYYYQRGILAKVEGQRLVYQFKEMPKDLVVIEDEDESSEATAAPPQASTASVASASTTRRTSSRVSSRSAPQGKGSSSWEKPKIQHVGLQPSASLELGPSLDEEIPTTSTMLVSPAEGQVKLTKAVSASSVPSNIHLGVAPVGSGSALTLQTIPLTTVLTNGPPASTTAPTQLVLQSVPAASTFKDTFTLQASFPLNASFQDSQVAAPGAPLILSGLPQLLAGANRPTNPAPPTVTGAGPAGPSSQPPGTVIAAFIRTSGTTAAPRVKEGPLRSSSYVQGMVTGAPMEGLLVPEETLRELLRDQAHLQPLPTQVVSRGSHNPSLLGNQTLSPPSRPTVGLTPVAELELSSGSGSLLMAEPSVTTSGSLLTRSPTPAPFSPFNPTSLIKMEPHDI
Sequence of SPIB (Q01892 whole entry): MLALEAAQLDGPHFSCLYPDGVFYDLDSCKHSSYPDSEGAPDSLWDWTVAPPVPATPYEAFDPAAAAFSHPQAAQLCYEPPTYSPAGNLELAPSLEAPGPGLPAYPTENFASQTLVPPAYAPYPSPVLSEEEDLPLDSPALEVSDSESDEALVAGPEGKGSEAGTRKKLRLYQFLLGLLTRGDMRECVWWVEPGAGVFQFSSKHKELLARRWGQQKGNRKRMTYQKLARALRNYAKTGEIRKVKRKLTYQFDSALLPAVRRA

With CTAGCC, the binding signal in the test with GABPA was 1 fold enrichment (6-mer frequency, TF over GST control); in the test with ERG, 1.01 fold enrichment (6-mer frequency, TF over GST control); in the test with ELF1 it was 1.07 fold enrichment (6-mer frequency, TF over GST control); in the test with EHF it was 1 fold enrichment (6-mer frequency, TF over GST control); in the test with SPI1, 1.1 fold enrichment (6-mer frequency, TF over GST control); with SPIB it was 1.02 fold enrichment (6-mer frequency, TF over GST control). Further, the binding signal in the test with SPIC was 1.08 fold enrichment (6-mer frequency, TF over GST control); with ELF4 it was 1.01 fold enrichment (6-mer frequency, TF over GST control); with ELK4, 1.1 fold enrichment (6-mer frequency, TF over GST control); in the test with ELF3, 1.04 fold enrichment (6-mer frequency, TF over GST control); with ERF, 1.13 fold enrichment (6-mer frequency, TF over GST control); in the test with ETV3L it was 1.06 fold enrichment (6-mer frequency, TF over GST control). Further, the binding signal is 1.02 fold enrichment (6-mer frequency, TF over GST control) in the test with SPDEF and 1.02 fold enrichment (6-mer frequency, TF over GST control) with ETV7.

Source of the values: paper PMC7862700, “An all-to-all approach to the identification of sequence-specific readers for epigenetic DNA modifications on cytosine”.
